TAG inh: inhibitors of triacylglycerol accumulation, primary screen, cell-based, uHTS, fluorescence, H9c2; H9c2 cells, Nile Red lipid (TAG) fluorescence; cells loaded with 200 µM oleic acid; 230,000 tested, 0.66% active; inhibition, % at 12.5 µM;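 active = pattern-corrected inhibition of lipid staining of at least 50% with the nuclear-stain viability signal not falling by more than 50%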
Jurkat NFkB inh: inhibitors of induced NF-kB luciferase reporter, primary screen, TCR NF-kB activation inhibitor project, cell-based, luminescence, uHTS; Jurkat, PMA/ionomycin-induced NF-kB luciferase reporter; 330,000 tested, 0.53% active; inhibition, % at 4 µM; in the data active = inhibition above about 50%
697 NFkB inh: inhibitors of PMA/ionomycin-induced NF-kB reporter, 697 cells, primary screen, B-cell NF-kB inhibitor project, cell-based, luminescence, uHTS; 697 B-cell NF-kB luciferase reporter, 16 h; inhibition, % at 4 µM; 330,000 tested, 0.33% active; AID 435022, 2010; in the data active = inhibition above about 35%
Shn3 inh set2: reduction of Shn3 3'UTR firefly luciferase signal, primary screen, Schnurri-3 inhibitor project, cell-based, Clone20 osteoblasts, set 2 | Clone20 osteoblast Shn3 3'UTR firefly luciferase, 24 h | inhibition, % at 12.5 µM | 360,000 tested, 0.52% active;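 active = mean inhibition of at least 75% with every replicate also reaching 75%; inconclusive = mean inhibition at least 75% but some replicate below; inactive = mean inhibition below 75%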
aSyn UTR inh: MLPCN primary screen, SNCA 5' untranslated region; alpha-synuclein 5'UTR reporter, inhibitor activity; inhibition, % (tested at 7.5 µM); 300,000 tested, 0.82% active; AID 1813, 2009; in the data active = inhibition above about 60%; inconclusive = no clear call, values can overlap the other calls;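 note: H4 neuroglioblastoma cells stably carrying SNCA 5'UTR luciferase fusion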
Gli-Sufu block: Gli-Sufu pathway antagonists, primary screen, luciferase luminescence, Sufu-KO-LIGHT cells, uHTS. Sufu-KO-LIGHT fibroblasts, Gli luciferase reporter luminescence. inhibition, % at 5 µM. 340,000 tested, 0.74% active;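 active = inhibition above about 55%, limit read from the data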
Jurkat NFkB conf: PMA/ionomycin-induced NF-kB reporter inhibitors, Jurkat retest, confirmation, T-cell NF-kB inhibitor project, cell-based, luminescence, single concentration | shares compounds with Jurkat NFkB inh | Jurkat NF-kB luciferase, 16 h | inhibition, % at 4 µM | 2,700 tested, 27% active | AID 435020, 2010;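 active = inhibition reaching about 45% at 4 µM in either replicate, limit read from the data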
A number is an active result; n = inactive; u = inconclusive; x = no result shown. Compounds with a hit are over-represented: about 2.3% of the library has one in this group of screens.

SMILES | TAG inh | Jurkat NFkB inh | 697 NFkB inh | Shn3 inh set2 | aSyn UTR inh | Gli-Sufu block | Jurkat NFkB conf
Cc1cc(C)c2c(ccc3ccccc32)n1 | n | x | x | n | x | n | x
Cc1cc(N(C)C)ccc1N=Nc1ccc2ncccc2c1 | x | n | n | n | n | n | n
Cc1ccc2cccc(NS(=O)(=O)c3ccccc3)c2n1 | x | 99 | n | x | n | n | n
N/C(=N\OC(=O)c1ccccc1Cl)c1ccc(Cl)cc1 | n | n | n | n | n | n | n
COc1ccccc1NC(=O)c1ccc(Cl)c(S(=O)(=O)N2CCOCC2)c1 | x | n | n | n | n | n | x
Cc1occc1-c1nnc(SCC(=O)N2CCN(c3ccccc3)CC2)n1C | n | n | n | n | n | n | x
Cc1ccc(OCC(=O)OCC(=O)Nc2sccc2C(N)=O)cc1C | n | n | n | n | n | n | x
CC(C)(C)c1ccc(/C=C/C(=O)NC2=NCCS2)cc1 | n | n | n | n | n | n | n
Cn1c(-c2ccc(F)c(F)c2)cc2onc(-c3ccccc3)c2c1=O | n | n | n | n | x | n | n
COc1ccc(OC)c(/C=N/Nc2nc(C)cc(=O)[nH]2)c1 | x | n | n | n | n | n | x
CCC(C)(C)NC(=O)C(c1ccc(OC)cc1)N(C(=O)CCC(=O)Nc1cc(C)on1)C1CC1 (stereo not drawn) | x | n | n | n | n | n | x
CCC(=O)OCC(=O)N=c1sccn1Cc1ccccc1Cl | n | n | n | n | n | n | x
CCOC(=O)C1=C(C)NC2=C(C(=O)CC(c3cccs3)C2)C1c1cccs1 (stereo not drawn) | n | 60 | n | n | n | n | n
O=C(Nc1ccc2c(c1)CCC2)c1ccccc1 | x | n | n | n | n | n | n
C=CCOc1ccc2nc(NC(=O)OC)[nH]c2c1 | x | 72 | n | n | 66 | n | n
O=S(=O)(Nc1cccnc1)c1ccc(F)cc1 | x | n | n | n | n | n | x
CC(=O)c1ccc(NC(=O)NC2CCCCCCC2)cc1 | n | n | n | n | x | n | n
CCN(CC)c1ccc(N=Nc2nn(C)c(C)c2[N+](=O)[O-])cc1 | n | n | n | n | n | n | n
Cc1ccc2nc(-c3ccc4c(c3)OCCO4)cn2c1 | n | 83 | n | n | 110 | 65 | 51
COc1ccc2c(c1)[nH]c1c(N3CCN(Cc4ccc5c(c4)OCO5)CC3)ncnc12 | x | 52 | n | n | n | n | 58
CCN(CC)S(=O)(=O)c1ccc(NC(=O)Cn2c(=O)oc3ccccc32)cc1 | n | n | n | n | n | n | x
COc1cc(C(=O)N/N=C(\C)c2ccc3c(c2)OCO3)cc(OC)c1OC | x | 52 | n | n | n | n | n
CCOc1ccc(C(=O)N/N=C(/C)C2C(=O)c3ccccc3C2=O)cc1 | x | n | n | n | n | n | x
CCOc1ccc(Cc2c(Cl)nc(SC)nc2N(C)C)cc1 | x | 60 | n | n | n | n | n
CC(C)C[C@@H](CN)NC(=O)c1nc[nH]c1C(=O)N[C@@H](Cc1c[nH]c2ccccc12)C(=O)CNC[C@H](C)NC(=O)c1nc[nH]c1C(=O)N[C@@H](C)C(=O)O | n | x | x | n | x | n | x
SMILES | TAG inh | Jurkat NFkB inh | 697 NFkB inh | Shn3 inh set2 | aSyn UTR inh | Gli-Sufu block | Jurkat NFkB conf
COc1cc(C2NC(=O)NC(C)=C2C(=O)NCc2ccccc2)c(Cl)cc1O (stereo not drawn) | x | n | n | n | n | n | x
CCN(C(=O)COC(=O)CN1C(=O)c2ccccc2C1=O)c1ccccc1 | n | n | n | n | x | n | x
Cc1cc(/C=C2/SC(=S)N(c3cccc(Cl)c3)C2=O)c(C)n1-c1cccnc1 | n | n | n | n | n | n | x
CS(=O)(=O)c1ccc(Sc2nc3ccccc3s2)c([N+](=O)[O-])c1 | x | 94 | n | 95 | n | n | 58
Cc1ccc(O)c(N=Nc2nccs2)c1 | n | 59 | n | 93 | x | n | 79
O=C(/C=C/c1cccc(F)c1)N1CCc2ccccc21 | x | n | n | n | n | n | n
COc1ccc(/C=N/NC(=O)COc2ccccc2-c2ccccc2)cc1 | 59 | 56 | n | n | 70 | n | 47
COC(=O)c1cc(Cl)c(NC(=O)/C=C/c2ccc(OC)cc2)cc1OC | x | 51 | n | n | n | n | n
CC(=O)n1cc(N(C(=O)CCl)c2ccccc2)c2ccccc21 | 65 | 72 | n | x | 106 | n | n
COc1ccc(/C=N/NC(=O)CCn2cnc(-c3ccccc3)c2-c2ccccc2)cc1 | n | 57 | n | n | u | n | n
CC(=O)Nc1ccc(NC(=O)C(=O)NCC(c2ccco2)N2CCc3ccccc32)cc1 (stereo not drawn) | n | n | n | n | n | n | x
COc1cc(NC(=O)CSc2ncnc3c2cnn3Cc2ccccc2)cc(OC)c1 | x | n | n | n | n | n | x
Cc1cc(C(=O)COC(=O)c2cccc(S(=O)(=O)N(C)C)c2)c(C)n1CC1CCCO1 (stereo not drawn) | n | n | n | n | x | n | x
O=S(=O)(c1ccc(Cl)c(Cl)c1)c1snnc1-c1ccccc1 | n | x | x | u | 118.1 | n | x
CCC(=O)c1ccc(OCC(=O)NC2CCN(Cc3ccccc3)CC2)cc1 | n | n | n | n | x | n | x
Cn1c(SCC(=O)Nc2ccc(NC(=O)c3ccccc3)cc2)nnc1-c1ccncc1 | x | n | n | n | n | n | x
O=C(C[n+]1ccc(/C=C/c2ccccc2)cc1)c1ccc2c(c1)OCCO2 | n | 54 | n | x | n | n | n
CCn1cc(S(=O)(=O)c2ccccc2)c(=O)c2cc(F)c(N3CCN(C)CC3)cc21 | x | n | n | n | n | n | x
COC(=O)Cc1ccc2sc(-c3ccccc3)nc2c1 | n | n | n | n | n | n | n
Cc1ccc(CONC(=O)c2ccc(OC(F)F)cc2)cc1 | n | n | n | n | n | n | x
Cc1cc(C(=O)Nc2cccc(C(=O)O)c2)c(C)o1 | x | n | n | n | n | n | x
CCN(CC)c1ccc2nc3ccccc3[n+](CC)c2c1 | x | 55.9 | n | n | n | n | 56.5
CCNC(=O)COc1ccc2ccccc2c1 | n | n | n | n | n | n | x
Cc1ccc(/C=N/Nc2cccc3cccnc23)c(O)c1 | x | n | n | n | n | n | n
O=C(C(=O)N1CCN(Cc2ccc3c(c2)OCO3)CC1)c1c[nH]c2ccccc12 | x | n | n | n | n | n | x
Cc1cc(N2CCOCC2)nc(NCc2ccccc2)n1 | x | n | n | n | n | n | x
